Compound activity as filed in PubChem BioAssay.
USP2a inhib = USP2a (human) protease inhibition; O75604; USP2a enzymatic assay, qHTS inhibition; Potency, µM (series often up to 38.3 µM), inactives show at the highest dose activity change, negative = inhibition, most hits filed as inhibitors; 60,000 compounds, 0.1% hits; AID 927; further: nearly all actives have a fitted effect of over 60% in size
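Coupled readout: USP2-cleaved Ub-PLA2 (20nM final) turns over NBD C6-HPC (20uM final), Ex 460nm/Em 535nm after 2.5 h, time-zero read flagging artifacts. Enzyme (20nM final, pH 8.0 Tris) given 30 min RT with compound first; NEM defines full inhibition.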
HEK293 cAMP ctrl = parental HEK293 cAMP activation (counter-screen) | parental HEK293 CNG cAMP sensor, membrane potential fluorescence | Potency, µM (doses to about 57.1 µM), for inactives: at the highest dose activation, usual class: activators | 73,000 compounds, 2.5% hits; further: % of control where 0% means no effect; nearly all actives have a fitted effect of over 55% in size
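Counterscreen for endogenous-receptor signalling: CNG-channel HEK 293 cells report cAMP rise by membrane depolarization. After 60 min dye equilibration with 100 uM RO 20-1724, compounds incubated 30 min before bottom-read fluorescence at 590 nm.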
TSHR ag = activates the human thyroid stimulating hormone receptor; HEK293-CNG-TSHR cells (CNG channel as cAMP sensor), membrane potential dye, cAMP; 73,000 compounds, 0.48% hits; Potency, µM (doses to about 57.1 µM), for the others: top-dose activation, most hits filed as activators; active means well fitted activation curve with a large enough effect in the main read-out, with a control signal flat, not every such curve was filed as active; inconclusive means small, poorly fitted or top-dose-only effect, or a change in a side signal; inactive means no such curve, though single readings can be large or run the other way; % of control where 0% means no effect;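 further: the control signal comes from parental cells without the receptor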
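HEK 293 cells stably expressing TSHR and a modified CNG channel, with CNG-only parental cells as counterscreen, were preloaded 60 min at room temperature with membrane potential dye containing 100 uM RO 20-1724. Compound exposure was 30 min, and depolarization was read as fluorescence at 590 nm.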
Casp7 inh = allosteric or competitive inhibitors of human caspase-7 | P55210 | recombinant caspase-7, Ac-DEVD-AFC fluorescence rate | Potency, µM (top dose mostly 57.5 µM), inactives show at the highest dose activity change, negative = inhibition, usual class: inhibitors | 75,000 compounds, 0.02% hits; active means well fitted inhibition curve with a large enough effect in the main read-out, with a control signal flat, not every such curve was filed as active; inconclusive means small, poorly fitted or top-dose-only effect, or a change in a side signal; further: % of control where 0% means no effect
CRE-bla Fsk = alters forskolin-stimulated CRE reporter signaling in CHO cells; CHO CRE-bla reporter (cAMP response element driving beta-lactamase), forskolin EC10, beta-lactamase ratio; 71,000 compounds, 2.5% hits; Potency, µM (series often up to 38.2 µM), without a hit: top-dose activity change, negative = inhibition, most hits filed as activators; active means well fitted activation curve with a large enough effect in the signal ratio, with a control signal flat, not every such curve was filed as active; inconclusive means small, poorly fitted or top-dose-only effect, or effect the other way, or a change in a side signal; the % refers to the signal ratio; further: % of control where 0% means no effect
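Titrated compounds plus EC10 NKH 477 on CHO CRE-bla cells, 3 h, 37 °C. CCF4, 2 h RT. Ratio 460/530 nm → AC50.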
Caspase-1 inhib = allosteric or competitive inhibitors of human caspase-1. 75,000 compounds, 0.03% hits. AID 900. Potency, µM (titrated, usually from 57.5 µM), inactives show at the top dose activity change, negative = inhibition, hits mostly inhibitors. Caspase-1 enzyme, Ac-WEHD-AFC fluorogenic rate. P29466;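 further: plate controls were vehicle for no effect and no substrate for full effect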
* hit, by the source's call; ? = inconclusive; / = not tested or not shown; ! = not confirmed by another sample; [ ] = dose if it differs, or a comment. Compounds with a hit are over-represented: about 5% of the library has one in this group of screens. Unless noted, the call rests on the fitted dose curve; in most records, active means well fitted curve in the direction sought with a large enough effect; inconclusive means small, poorly fitted or top-dose-only effect, or another doubt; inactive means no such curve, though single readings can be large; an effect the other way counts as inactive or inconclusive. Potency means the concentration at half of the fitted maximal effect.

SMILES | USP2a inhib | HEK293 cAMP ctrl | TSHR ag | Casp7 inh | CRE-bla Fsk | Caspase-1 inhib
O=C(c1ccco1)N1CCN(C(=O)N2c3ccccc3Sc3ccccc32)CC1 | 19% | 27% | / | -4% | 1µM* | -5%
CCn1cc(C(=O)N2CCN(C(=O)c3ccco3)CC2)c2cc(OC)c(OC)cc2c1=O | -1% | -5% | 0%[11.4 µM] | 1% | 10µM* | 1%
COc1ccccc1-c1cc(=O)c2cc(O)ccc2o1 | / | 40µM* | ? | -1% | ? | -2%
Cn1cnc([N+](=O)[O-])c1Sc1nc(N)nc2c1ncn2[C@H]1C[C@H](O)[C@@H](CO)O1 | / | 6%[11.4 µM] | 0%[11.4 µM] | -2%[11.5 µM] | 8%[7.6 µM] | -2%[11.5 µM]
COc1cc(CO)cc(-c2cc(CO)cc(OC)c2OC)c1OC | -3% | 1% | 1% | -1% | ? | -4%
O=C(O)C[n+]1ccccc1 | / | 4%[11.4 µM] | -7%[11.4 µM] | 0%[11.5 µM] | 2%[7.6 µM] | 0%[11.5 µM]
CC(C)COC(=O)n1c(SCC(=O)N(C)C)nc2ccccc21 | 23% | ? | ? | -1% | 13µM* | 1%
COc1ccc(-c2nnc(-c3cccs3)o2)cc1OC | 15% | 10% | 6% | 0% | ? | -1%
Nc1nc(CSc2nc3ccccc3s2)nc(N2CCCCC2)n1 | 32% | ? | ? | -5% | 5µM* | -1%
O=C(NCC(c1ccc(F)cc1)N1CCOCC1)c1ccc(Br)o1 (stereo unspecified) | -2% | 25µM* | ? | 0% | -9% | -4%
COc1ccc(OC)c(NC(=O)C2COc3ccccc3O2)c1 (stereo unspecified) | 5% | 57% | / | -3% | 8% | 0%
COc1ccc(NC(=O)CN2CCN(c3ccc(Cl)cc3)CC2)c(OC)c1 | 13µM* | ? | ? | 2% | ? | -2%
C[C@H](CCC(=O)O)[C@H]1CC[C@]2(C)[C@@H]3C(=O)C[C@H]4C(C)(C)[C@@H](O)CC[C@]4(C)[C@H]3C(=O)C[C@@]12C | / | -1%[11.4 µM] | -1%[11.4 µM] | -2%[11.5 µM] | 11%[7.6 µM] | 0%[11.5 µM]
CN(Cc1ccccc1)c1nc2c(c(=O)[nH]c(=O)n2C)n1C | -1% | -6% | -3% | 0% | 12% | 0%
CCN(C1CCCCC1)S(=O)(=O)c1cc(C)ccc1OC | -6% | ? | ? | -1% | -2% | -1%
CCCCCCCCCCCCCCCCCCNC(=O)OC[C@@H](COP(=O)([O-])OCC[n+]1ccsc1)OC | 18% | ? | ? | -1% | -3% | -1%
CCN(CC)c1nc(N)c2c(N)nc3c(c2c1C#N)CC(c1ccccc1)O3 (stereo unspecified) | 2% | ? | ? | -21% | 10µM* | ?
C/C(=N/Nc1ccc2ccccc2n1)c1ccccc1O | / | -8%[11.4 µM] | -12%[11.4 µM] | -1%[11.5 µM] | -9%[7.6 µM] | -1%[11.5 µM]
CNC(=O)c1cc2c(=O)n3cccc(C)c3nc2n1C | 2% | -3% | -6% | -6% | ? | -5%
O=C(CSCc1cnn(-c2ccccc2)c1-n1cccc1)NCc1ccc2c(c1)OCO2 | 1% | 32µM* | ? | -3% | 10% | -2%
CN1CCN(c2nc(-c3cccnc3)nc3ccccc23)CC1 | 1% | 14% | 21% | 0% | 10µM*! | -1%
O=C1CCCC/C1=C\Nc1ccccc1C(=O)O | -7% | 5% | -1% | -1% | -8% | -2%
CCOC(=O)c1[nH]c2ccccc2c1NC(=O)c1cc(OC)c(OC)c(OC)c1 | 24% | -7% | 10% | 0% | 3.2µM* | -3%
CN1CCN(c2ncc3nc(-c4ccc(F)cc4)c(=O)n(Cc4cccs4)c3n2)CC1 | 235% | -15% | -3% | ? | ? | /
Cc1nnc(N(Cc2ccco2)C(=O)c2cccc(C#N)c2)s1 | 3% | 29% | 6% | 0% | ? | 1%
CC1CCC2C(=O)N3CCCC3C(=O)N2C1c1ccc(Br)cc1 (stereo unspecified) | / | 7%[11.4 µM] | 6%[11.4 µM] | 0%[11.5 µM] | / | 0%[11.5 µM]
Cc1cc(=O)oc2cc(OC(C)C)ccc12 | 3% | 9% | 4% | 0% | ? | -1%
